Assay results published in the supplement of paper PMC8387472.
Where a name gives a salt, the structure may show the parent alone. ± gives the standard deviation of the averaged measurements.

What follows are compounds tested on mESC LDLR-Dup GFP reporter (SpCas9 MH-deletion repair) (assay: fraction of GFP+ cells relative to DMSO control (fold change); higher = more MH-deletion repair to in-frame LDLR (or more editing)). Details: 2 µM; 7 days post-transfection.

SMILES	fraction of GFP+ cells
COc1c(N2CCNC(C)C2)c(F)cc2c(=O)c(C(=O)O)cn(C3CC3)c12 (configuration not stated) [Gatifloxacin]	0.995 ± 0.12
CC(C)c1cnn2c(NCc3ccccc3)cc(NCCCCCCN)nc12	1.07 ± 0.18
CN(CCOc1ccc(CC2SC(=O)NC2=O)cc1)c1ccccn1 (configuration not stated) [Rosiglitazone maleate]	1.52 ± 0.23
CCn1cc(-c2ccnc3[nH]c(-c4cccc(CN(C)C)c4)cc23)c(-c2ccc(NC(=O)N(C)C)cc2)n1	0.251 ± 0.13
COc1ccc(CCNCc2ccc(OCc3ccc(Cl)nc3)c(OC)c2)cc1OC	1.56 ± 0.28
C[C@@H]1COCCN1c1cc(C2([S@](C)(=N)=O)CC2)nc(-c2cc[nH]c3nccc2-3)n1	0.429 ± 0.24
CCN1CCN(Cc2ccc(Nc3ncc(F)c(-c4cc(F)c5nc(C)n(C(C)C)c5c4)n3)nc2)CC1	0.684 ± 0.039
CCc1ccc(CCOc2ccc(CC3SC(=O)NC3=O)cc2)nc1 (configuration not stated) [Pioglitazone HCl]	1.11 ± 0.13
COc1cc(Br)c(Nc2nc(-c3c(C)nc4ncccn34)cs2)c(Br)c1	0.111 ± 0.028
Cn1cc(-c2ccc3c(c2)CCN3C(=O)Cc2cccc(C(F)(F)F)c2)c2c(N)ncnc21	0.644 ± 0.25
C[C@@H](CN1CC(=O)NC(=O)C1)N1CC(=O)NC(=O)C1 [Dexrazoxane HCl (ICRF-187, ADR-529)]	1.05 ± 0.24
CO[C@H]1/C=C/O[C@@]2(C)Oc3c(C)c(O)c4c(O)c(c5c(nc6cc(C)ccn65)c4c3C2=O)NC(=O)/C(C)=C\C=C\[C@H](C)[C@H](O)[C@@H](C)[C@@H](O)[C@@H](C)[C@H](OC(C)=O)[C@@H]1C [Rifaximin]	0.938 ± 0.38
CSc1ccc(C(=O)/C=C/c2cc(C)c(OC(C)(C)C(=O)O)c(C)c2)cc1 [Elafibranor]	1.63 ± 0.59
CCN(CC)CCCC(C)Nc1ccnc2cc(Cl)ccc12 (configuration not stated) [Chloroquine Phosphate]	0.703 ± 0.14
CCCCCCCCC/C(=C\C1=C(C)C(=O)C(OC)=C(OC)C1=O)C(=O)O	1.19 ± 0.5
O=C1C[C@@H](c2ccc(O)cc2)Oc2cc(O)cc(O)c21 [Naringenin]	0.997 ± 0.18

SMILES	fraction of GFP+ cells
CC(=O)c1cc([N+](=O)[O-])c(Sc2cccc(Cl)c2Cl)s1	0.919 ± 0.038
COc1cc(N2CCN(C)CC2)ccc1Nc1nccc(-c2cn(C)c3cnccc23)n1	0.577 ± 0.5
C=C(C)[C@@H]1CC[C@]2(C(=O)O)CC[C@]3(C)[C@H](CC[C@@H]4[C@@]5(C)CC[C@H](O)C(C)(C)[C@@H]5CC[C@]43C)[C@@H]12 [Betulinic acid]	0.997 ± 0.13
CCCCCCCCCC(=O)N[C@@H](Cc1c[nH]c2ccccc12)C(=O)N[C@H](CC(N)=O)C(=O)N[C@@H](CC(=O)O)C(=O)N[C@@H]1C(=O)NCC(=O)N[C@@H](CCCN)C(=O)N[C@@H](CC(=O)O)C(=O)N[C@H](C)C(=O)N[C@@H](CC(=O)O)C(=O)NCC(=O)N[C@H](CO)C(=O)N[C@@H]([C@H](C)CC(=O)O)C(=O)N[C@@H](CC(=O)c2ccccc2N)C(=O)O[C@@H]1C [Daptomycin]	1.25 ± 0.27
O=C(NO)c1cccc(C(=O)NCCc2ccccc2)c1	0.743 ± 0.17
CC(C)OC(=O)C(C)(C)Oc1ccc(C(=O)c2ccc(Cl)cc2)cc1 [Fenofibrate]	1.96 ± 0.19
CCOC(=O)NCCCC(=O)NCCc1ccccc1	0.748 ± 0.18
Nc1[nH]cnc2ncnc1-2 [Adenine]	0.896 ± 0.31
C/C(=C\C(=O)OCCCCCCCCC(=O)O)C[C@@H]1OC[C@H](C[C@@H]2O[C@H]2[C@@H](C)[C@H](C)O)[C@@H](O)[C@H]1O [Mupirocin]	1.12 ± 0.3
O=C(O)C(Cc1ccccc1[N+](=O)[O-])=NNc1nc(-c2ccc(Cl)c(Cl)c2)cs1 (mixture of isomers)	1.15 ± 0.48
Cc1nc(N)sc1-c1ccnc(Nc2ccc(N3CCOCC3)cc2)n1	0.334 ± 0.28
NC(=O)C1CCCc2c1[nH]c1ccc(Cl)cc21 (configuration not stated) [Selisistat (EX 527)]	1.18 ± 0.47
O=C(O)c1ccc2c(c1)nc(Nc1cccc(Cl)c1)c1ccncc12 [Silmitasertib (CX-4945)]	0.655 ± 0.32
Cc1n[nH]c2ncc(C(=O)N3CCC[C@H]3c3ccc(Cl)cc3)cc12	1.35 ± 0.069
O=c1c(-c2ccc(O)cc2)coc2cc(O)ccc12 [Daidzein]	0.115 ± 0.039
COc1ccc(-c2oc3c(CC=C(C)C)c(O[C@@H]4O[C@H](CO)[C@@H](O)[C@H](O)[C@H]4O)cc(O)c3c(=O)c2O[C@@H]2O[C@@H](C)[C@H](O)[C@@H](O)[C@H]2O)cc1 [Icariin]	1.26 ± 0.2
